# In PubChem BioAssay:
# Values joined by “and” are separate entries in the source; they are usually repeats but may differ in a detail not shown here. Equal entries are not always repeated. Active and inactive are the calls of the source.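 The calls were made as follows, unless noted: active = normalized viability below 100% at a tested concentration; inactive = the rest.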
# What was measured:
# [1] = tested on: Aerobactin synthetase IucA (Klebsiella pneumoniae); test: IucA aerobactin synthetase inhibitors, biochemical, Tocris library, absorbance (AID 1345561; call rule not given here;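 also: 100% = enzyme without compound and 0% = no enzyme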); conditions: purified IucA enzyme assay, absorbance (OD) read-out; stronger effect = lower value;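 tested at 8 µM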
# [2] = sensitizers of A549 cells to miR-34 induction, primary screen, imaging, A549 dox-inducible miR-34, nuclei and caspase counts (AID 1347080;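 active = compounds whose cell count with miR-34 switched on is under 0.7 times the count with it off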); conditions: A549 miR-34 inducible, Hoechst nuclei count, 48 h
# [3] = survival rescue of mitochondrial mutant cells in low glucose, primary screen, MELAS cybrids, Rieske KO mouse fibroblasts, CellTiter-Glo (AID 1508586;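 active = mean z-score across replicates of 1.96 or higher in either the MELAS or the Rieske mutant cell line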;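 also: z relative to plate mean and SD of compound and empty wells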)
# [4] = ovarian cancer cell viability with rucaparib, profiling panel, oncology-focused library, rucaparib conditional (AID 1508598); conditions: patient-derived ovarian cancer cells, CellTiter-Glo viability, 144 h, stronger effect = lower value
# [5] = viability rescue of complex I mutant cybrids, primary screen, cell-based, galactose medium, ATP luminescence (AID 1645843;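 active = z-score of at least 1.8 in each of two replicates, scored against plate mean and spread of sample wells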;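 also: positive z means more ATP and so rescue of galactose-driven cybrid death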); conditions: complex I mutant cybrid cells, 72 h, stronger effect = higher value
# [6] = liver-stage malaria parasite growth inhibition, primary screen, cell-based, HepG2, luciferase luminescence, HepG2 viability (AID 624349; in the data active = parasite load remaining mostly below about 12%, no sharp cut-off; inactive = mostly above about 10%;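 also: 100% = mean of DMSO negative control wells on the same plate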); conditions: P. berghei liver stage in HepG2, luciferase luminescence, concentration not given here; parasite load remaining: stronger effect = lower value; viability: measured here: HepG2 viability without parasites
# [7] = phospholipid biosynthesis inhibitors in animal cells, primary screen, cell-based, LOPAC library, screen 4 (AID 1347384; call rule not given here); conditions: phospholipid biosynthesis inhibition screen, at 10 µM
# [8] = target: Mitogen-activated protein kinase 7 (Homo sapiens) (UniProt Q13164); test: ERK5 transactivation activators in reporter cells, primary screen, cell-based, HTS (AID 1508626;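 active = luciferase signal above three times the same-plate solvent-only control wells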;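 also: luciferase driven by Gal4-ERK5 fusion binding five Gal4 sites before minimal TATA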); conditions: HeLa Gal4-ERK5 transactivation, 18 h, at 5 µM, stronger effect = higher value
# [9] = circadian clock period modulators, cell-based, LOPAC library, luminescence reporter (AID 2774; call rule not given here;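 also: values are relative to mean of DMSO wells on each plate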); conditions: circadian reporter cells, at 7 µM, actives lie on both sides
# [10] = modifiers of HSF1 nuclear foci, imaging, Selleck Cancer Library (AID 1347162; in the data active = plate-normalised HSF1 focus index below about 0.46); conditions: human cells, at 10 µM; SSMD: measured here: HSF1 foci SSMD mean; cell count: measured here: cell number; plate-normalised HSF1 focus index: stronger effect = lower value
# [11] = stronger effect = lower value, cell number ratio, induced over uninduced
# [12] = measured here: relative caspase fold change +Dox/-Dox
# [13] = measured here: total cells with miR-34 induction, stronger effect = lower value
# [14] = measured here: total cells without miR-34 induction
# [15] = MELAS cybrid survival, CellTiter-Glo 48 h, stronger effect = higher value
# [16] = Rieske KO mouse fibroblast survival, CellTiter-Glo 72 h
# Mitogen-activated protein kinase 7 (Homo sapiens), sequence (Q13164 whole entry, looked up, the tested form may be a part): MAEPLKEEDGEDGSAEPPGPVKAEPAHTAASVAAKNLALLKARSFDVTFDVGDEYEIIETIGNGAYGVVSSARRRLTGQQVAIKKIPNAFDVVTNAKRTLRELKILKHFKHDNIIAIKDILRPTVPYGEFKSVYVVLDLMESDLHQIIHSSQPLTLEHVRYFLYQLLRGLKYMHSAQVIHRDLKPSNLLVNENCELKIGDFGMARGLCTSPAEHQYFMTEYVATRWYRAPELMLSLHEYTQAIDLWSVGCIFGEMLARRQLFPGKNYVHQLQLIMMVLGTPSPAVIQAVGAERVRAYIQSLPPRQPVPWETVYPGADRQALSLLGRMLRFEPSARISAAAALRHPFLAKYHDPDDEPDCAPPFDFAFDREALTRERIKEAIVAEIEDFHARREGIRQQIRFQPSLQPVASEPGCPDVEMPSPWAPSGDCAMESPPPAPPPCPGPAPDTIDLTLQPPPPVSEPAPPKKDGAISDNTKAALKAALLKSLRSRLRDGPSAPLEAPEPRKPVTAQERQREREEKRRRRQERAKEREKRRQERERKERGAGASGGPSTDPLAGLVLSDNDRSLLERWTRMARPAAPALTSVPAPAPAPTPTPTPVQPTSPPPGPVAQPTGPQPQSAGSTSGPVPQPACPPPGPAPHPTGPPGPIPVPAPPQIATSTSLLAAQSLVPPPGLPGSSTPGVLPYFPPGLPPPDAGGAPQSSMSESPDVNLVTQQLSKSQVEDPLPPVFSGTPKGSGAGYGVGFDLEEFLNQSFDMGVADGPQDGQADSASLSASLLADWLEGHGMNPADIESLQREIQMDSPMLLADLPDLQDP
smiles,measurement,setting,value
Cc1ccc(-c2csc(NC(=O)c3ccccc3)n2)c(C)c1,remaining activity,[1],101% (inactive)
same,fold change,[2]; [11],0.855 (inactive) and 0.98 (inactive)
same,fold change,[2]; [12],0.603 and 0.953
same,cell count,[2]; [13],6970 and 3650
same,cell count,[2]; [14],8160 and 3730
same,z-score,[3]; [15],-0.247 (inactive)
same,z-score,[3]; [16],0.265
same,viability,"[4]; at 0.000305 µM, OCI-C5x cells, with rucaparib 10 µM, 100% = cells with rucaparib alone",125% (inactive)
same,viability,"[4]; at 0.000305 µM, OCI-C5x cells, without rucaparib",121% (inactive)
same,viability,"[4]; at 0.000305 µM, OCI-P5x cells, with rucaparib 20 µM, 100% = cells with rucaparib alone",102% (inactive)
same,viability,"[4]; at 0.000305 µM, OCI-P5x cells, without rucaparib",106% (inactive)
same,viability,"[4]; at 0.00122 µM, OCI-C5x cells, with rucaparib 10 µM, 100% = cells with rucaparib alone",119% (inactive)
same,viability,"[4]; at 0.00122 µM, OCI-C5x cells, without rucaparib",117% (inactive)
same,viability,"[4]; at 0.00122 µM, OCI-P5x cells, with rucaparib 20 µM, 100% = cells with rucaparib alone",99.9% (active)
same,viability,"[4]; at 0.00122 µM, OCI-P5x cells, without rucaparib",101% (inactive)
same,viability,"[4]; at 0.00488 µM, OCI-C5x cells, with rucaparib 10 µM, 100% = cells with rucaparib alone",132% (inactive)
same,viability,"[4]; at 0.00488 µM, OCI-C5x cells, without rucaparib",125% (inactive)
same,viability,"[4]; at 0.00488 µM, OCI-P5x cells, with rucaparib 20 µM, 100% = cells with rucaparib alone",98.6% (active)
same,viability,"[4]; at 0.00488 µM, OCI-P5x cells, without rucaparib",105% (inactive)
same,viability,"[4]; at 0.0195 µM, OCI-C5x cells, with rucaparib 10 µM, 100% = cells with rucaparib alone",115% (inactive)
same,viability,"[4]; at 0.0195 µM, OCI-C5x cells, without rucaparib",113% (inactive)
same,viability,"[4]; at 0.0195 µM, OCI-P5x cells, with rucaparib 20 µM, 100% = cells with rucaparib alone",102% (inactive)
same,viability,"[4]; at 0.0195 µM, OCI-P5x cells, without rucaparib",98.4% (active)
same,viability,"[4]; at 0.0781 µM, OCI-C5x cells, with rucaparib 10 µM, 100% = cells with rucaparib alone",125% (inactive)
same,viability,"[4]; at 0.0781 µM, OCI-C5x cells, without rucaparib",117% (inactive)
same,viability,"[4]; at 0.0781 µM, OCI-P5x cells, with rucaparib 20 µM, 100% = cells with rucaparib alone",103% (inactive)
same,viability,"[4]; at 0.0781 µM, OCI-P5x cells, without rucaparib",103% (inactive)
same,viability,"[4]; at 0.313 µM, OCI-C5x cells, with rucaparib 10 µM, 100% = cells with rucaparib alone",123% (inactive)
same,viability,"[4]; at 0.313 µM, OCI-C5x cells, without rucaparib",116% (inactive)
same,viability,"[4]; at 0.313 µM, OCI-P5x cells, with rucaparib 20 µM, 100% = cells with rucaparib alone",100% (inactive)
same,viability,"[4]; at 0.313 µM, OCI-P5x cells, without rucaparib",99.4% (active)
same,viability,"[4]; at 1.25 µM, OCI-C5x cells, with rucaparib 10 µM, 100% = cells with rucaparib alone",131% (inactive)
same,viability,"[4]; at 1.25 µM, OCI-C5x cells, without rucaparib",112% (inactive)
same,viability,"[4]; at 1.25 µM, OCI-P5x cells, with rucaparib 20 µM, 100% = cells with rucaparib alone",98.2% (active)
same,viability,"[4]; at 1.25 µM, OCI-P5x cells, without rucaparib",103% (inactive)
same,viability,"[4]; at 5 µM, OCI-C5x cells, with rucaparib 10 µM, 100% = cells with rucaparib alone",155% (inactive)
same,viability,"[4]; at 5 µM, OCI-C5x cells, without rucaparib",115% (inactive)
same,viability,"[4]; at 5 µM, OCI-P5x cells, with rucaparib 20 µM, 100% = cells with rucaparib alone",91.8% (active)
same,viability,"[4]; at 5 µM, OCI-P5x cells, without rucaparib",100% (inactive)
same,z-score,[5],-0.675 (inactive)
COc1ccc(C(=O)Nc2sc3c(c2C(N)=O)CCCC3)cc1OC,parasite load remaining,[6],36.2% (inactive)
same,viability,[6],126%
same,remaining activity,[1],100% (inactive)
same,fold change,[2]; [11],0.968 (inactive) and 0.928 (inactive)
same,fold change,[2]; [12],0.55 and 1.37
same,cell count,[2]; [13],7430 and 8340
same,cell count,[2]; [14],7670 and 8990
same,z-score,[3]; [15],-0.293 (inactive)
same,z-score,[3]; [16],0.823
same,z-score,[5],1.42 (inactive)
Cc1cc(/C(=C\Nc2ccc(Cl)cc2)C(=O)Nc2ccc(Cl)cc2)on1,remaining activity,[1],122% (inactive)
same,fold change,[2]; [11],0.913 (inactive)
same,fold change,[2]; [12],0.914
same,cell count,[2]; [13],7920
same,cell count,[2]; [14],8680
same,z-score,[5],0.03 (inactive)
NS(=O)(=O)c1cccc2c1c([N+](=O)[O-])cc1[nH]c(=O)c(=O)[nH]c12,remaining activity,[1],96.2% (inactive)
same,fold change,[2]; [11],0.919 (inactive)
same,fold change,[2]; [12],0.625
same,cell count,[2]; [13],8900
same,cell count,[2]; [14],9680
same,outcome,[7],inactive
same,z-score,[5],-0.025 (inactive)
O=C(NC1CCN(Cc2ccccc2)CC1)c1ccc(I)cc1,remaining activity,[1],113% (inactive)
same,fold change,[2]; [11],0.862 (inactive)
same,fold change,[2]; [12],0.815
same,cell count,[2]; [13],6720
same,cell count,[2]; [14],7800
same,z-score,[5],-0.755 (inactive)
CC(=O)O[C@@H]1C[C@H]2C(C)(C)C(=O)C=C[C@]2(C)[C@H]2CC[C@@]3(C)[C@H](c4ccoc4)OC(=O)[C@H]4O[C@]43[C@@]21C,remaining activity,[1],103% (inactive)
same,fold change,[2]; [11],0.935 (inactive)
same,fold change,[2]; [12],1.22
same,cell count,[2]; [13],4410
same,cell count,[2]; [14],4720
same,luciferase signal,[8],96 AU (inactive)
same,z-score,[5],-0.435 (inactive)
N[C@@H](C(=O)O)c1ccc(O)c(C(=O)O)c1,remaining activity,[1],100% (inactive)
same,fold change,[2]; [11],0.932 (inactive)
same,fold change,[2]; [12],0.807
same,cell count,[2]; [13],8680
same,cell count,[2]; [14],9320
same,z-score,[5],-0.18 (inactive)
O=C1C(=O)N(Cc2ccc(Cl)c(Cl)c2)c2ccccc21,remaining activity,[1],89.3% (inactive)
same,fold change,[2]; [11],0.946 (inactive) and 0.932 (inactive)
same,fold change,[2]; [12],0.72 and 1.49
same,cell count,[2]; [13],8180 and 7960
same,cell count,[2]; [14],8650 and 8540
same,z-score,[3]; [15],-0.161 (inactive)
same,z-score,[3]; [16],-0.14
same,z-score,[5],-0.685 (inactive)
c1ccc(Oc2nc(NC3CCCCC3)c3[nH]cnc3n2)cc1,remaining activity,[1],110% (inactive)
same,fold change,[2]; [11],0.921 (inactive)
same,fold change,[2]; [12],1.13
same,cell count,[2]; [13],7420
same,cell count,[2]; [14],8060
same,z-score,[5],-0.49 (inactive)
CCCCCCCCCCCCCCCCn1cc[n+](Cc2ccccc2)c1C,parasite load remaining,[6],41.6% (inactive)
same,viability,[6],156%
same,remaining activity,[1],93.9% (inactive)
same,fold change,[2]; [11],0.951 (inactive) and 0.701 (inactive)
same,fold change,[2]; [12],0.478 and 0.77
same,cell count,[2]; [13],1020 and 275
same,cell count,[2]; [14],1080 and 392
same,z-score,[3]; [15],0.978 (inactive)
same,z-score,[3]; [16],-3.72
same,z-score,[5],-0.7 (inactive)
Cc1ccc(Sc2cncc3sc(C(N)=O)cc23)cc1,remaining activity,[1],99.8% (inactive)
same,fold change,[2]; [11],0.867 (inactive) and 0.873 (inactive)
same,fold change,[2]; [12],2.32 and 1.58
same,cell count,[2]; [13],7640 and 7700
same,cell count,[2]; [14],8800 and 8820
same,z-score,[3]; [15],-0.504 (inactive)
same,z-score,[3]; [16],-0.347
same,z-score,[5],-0.625 (inactive)
CN(C)CCCCSC(=N)N,period change,[9],0.15 h (inactive)
same,remaining activity,[1],110% (inactive)
same,fold change,[2]; [11],0.981 (inactive)
same,fold change,[2]; [12],0.637
same,cell count,[2]; [13],8600
same,cell count,[2]; [14],8770
same,SSMD,[10],1.03
same,cell count,[10],6740
same,plate-normalised HSF1 focus index,[10],1.06 (inactive)
same,z-score,[5],0.38 (inactive)
Nc1[nH]nc2nnc(-c3c(-c4ccccc4)nn4ccccc34)cc12,parasite load remaining,[6],43.4% (inactive)
same,viability,[6],122%
same,remaining activity,[1],115% (inactive)
same,fold change,[2]; [11],1.01 (inactive)
same,fold change,[2]; [12],3.36
same,cell count,[2]; [13],6630
same,cell count,[2]; [14],6550
same,SSMD,[10],2.88
same,cell count,[10],7090
same,plate-normalised HSF1 focus index,[10],1.16 (inactive)
same,z-score,[5],1.04 (inactive)
Cc1nn(-c2ccccc2)c(C)c1/C=N/N1CCN(Cc2ccccc2)CC1,remaining activity,[1],122% (inactive)
same,fold change,[2]; [11],1.03 (inactive)
same,fold change,[2]; [12],0.466
same,cell count,[2]; [13],8730
same,cell count,[2]; [14],8510
same,SSMD,[10],3.26
same,cell count,[10],6930
same,plate-normalised HSF1 focus index,[10],1.18 (inactive)
same,z-score,[5],-0.095 (inactive)
CCC(=O)NC1CCc2cccc(OC)c2C1 (stereo not given),remaining activity,[1],123% (inactive)
same,fold change,[2]; [11],1.01 (inactive)
same,fold change,[2]; [12],0.925
same,cell count,[2]; [13],8550
same,cell count,[2]; [14],8470
same,z-score,[5],-0.165 (inactive)
